The text below walks through data of PMC11062922 (Nature Chemical Biology, 2023).

Structures are written as SMILES. Where two headings read alike, the source gives them in different places.

Holding throughout (set-up): species or system human, MV4-11 + K-562 + COLO205 + SK-N-BE2 + OVCAR-8
Experiment [1] relates to CIT. As to conditions: read-out: apparent Kd, n = 1.
Experiment [2] concerns COX5A. The note with it: read-out: apparent Kd; compound concentrations:100 nM and 1000 nM (sheet 'Samples'); n = 1.
Experiment [3] deals with CSNK1A1. The note with it: read-out: apparent Kd, n = 1.
Experiment [4] has as its system CSNK1D. The note with it: read-out: apparent Kd, n = 1.
Experiment [5] concerns CSNK1E. The note with it: read-out: apparent Kd, n = 1.
The subject of experiment [6] is DDR2. The note with it: read-out: apparent Kd, n = 1.
Experiment [7] has as its system GAK. As to conditions: read-out: apparent Kd; compound concentrations:100 nM and 1000 nM (sheet 'Samples'); n = 1.
The subject of experiment [8] is MAP2K2. The note with it: read-out: apparent Kd; compound concentrations:100 nM and 1000 nM (sheet 'Samples'); n = 1.
The subject of experiment [9] is MAPK10. As to conditions: read-out: apparent Kd, n = 1.
Experiment [10] has as its system MAPK11. As to conditions: read-out: apparent Kd; compound concentrations:100 nM and 1000 nM (sheet 'Samples'); n = 1.
The test system of experiment [11] is MAPK14. The note with it: read-out: apparent Kd, n = 1.
For experiment [12], the system named is MAPK9. The note with it: read-out: apparent Kd, n = 1.
Experiment [13] deals with MAPKAPK2. As to conditions: read-out: apparent Kd, n = 1.
The test system of experiment [14] is NLK. The note with it: read-out: apparent Kd, n = 1.
The test system of experiment [15] is NNT. As to conditions: read-out: apparent Kd; compound concentrations:100 nM and 1000 nM (sheet 'Samples'); n = 1.
Experiment [16] deals with PIP4K2C. As to conditions: read-out: apparent Kd; compound concentrations:100 nM and 1000 nM (sheet 'Samples'); n = 1.
The subject of experiment [17] is PKN3. As to conditions: read-out: apparent Kd; compound concentrations:100 nM and 1000 nM (sheet 'Samples'); n = 1.
Experiment [18] relates to PRKD2. The note with it: read-out: apparent Kd; compound concentrations:100 nM and 1000 nM (sheet 'Samples'); n = 1.
The subject of experiment [19] is PSMC3. The note with it: read-out: apparent Kd; compound concentrations:100 nM and 1000 nM (sheet 'Samples'); n = 1.
Experiment [20] concerns RIPK2. As to conditions: read-out: apparent Kd, n = 1.
Experiment [21] deals with TGFBR1. The note with it: read-out: apparent Kd; compound concentrations:100 nM and 1000 nM (sheet 'Samples'); n = 1.
Experiment [22] relates to DDR1. The note with it: read-out: apparent Kd; compound concentrations: 100 nM and 1000 nM (sheet 'Samples'), CATDS: 5.04347105241187E-2; n = 1.
Experiment [23] concerns ERCC2. As to conditions: read-out: apparent Kd; compound concentrations: 100 nM and 1000 nM (sheet 'Samples'), CATDS: 0.16888440143106601; n = 1.
For experiment [24], the system named is TNK1. The note with it: read-out: apparent Kd; compound concentrations: 100 nM and 1000 nM (sheet 'Samples'), CATDS: 0.18410889385923901; n = 1.
In experiment [25] the test system is TNK2. As to conditions: read-out: apparent Kd; compound concentrations: 100 nM and 1000 nM (sheet 'Samples'), CATDS: 0.19568733735508301; n = 1.
Experiment [26] has as its system CDK6. As to conditions: read-out: apparent Kd; compound concentrations:100 nM and 1000 nM (sheet 'Samples'); n = 1.
The subject of experiment [27] is CDKL5. As to conditions: read-out: apparent Kd; compound concentrations:100 nM and 1000 nM (sheet 'Samples'); n = 1.
Experiment [28] deals with T1, DJA1.
T1 construct: gene DNAJA1
The note with it: read-out: apparent Kd; compound concentrations:100 nM and 1000 nM (sheet 'Samples'); n = 1.

In experiment [29] the test system is DYRK1A. The note with it: read-out: apparent Kd; compound concentrations:100 nM and 1000 nM (sheet 'Samples'); n = 1.
Setting [30] is: compound concentrations:100 nM and 1000 nM (sheet 'Samples').

Take `CN1CCC(n2cnc(-c3ccc(F)cc3)c2-c2ccnc(N)n2)CC1` [SB-220455]: the potency estimated from few doses was 230 nM in [1] (setting [30]); 656 nM in experiment [2]; 24.7 nM in experiment [3] (setting [30]); 2.26 nM in [4] (setting [30]); 5.87 nM in experiment [5] (setting [30]); 578 nM in experiment [6] (setting [30]). In addition, the potency estimated from few doses was 1350 nM in [7]; 185 nM in experiment [8]; 784 nM in experiment [9] (setting [30]); 1130 nM in experiment [10]; 22 nM in [11] (setting [30]); 450 nM in experiment [12] (setting [30]). The potency estimated from few doses in experiment [13] (setting [30]) is 3.88 nM; in [14] (setting [30]), 81.5 nM; in experiment [15], 1290 nM; in [16], 2310 nM; in [17], 1520 nM; in [18], 1580 nM. The potency estimated from few doses is 1920 nM in [19], 246 nM in experiment [20] (setting [30]) and 2020 nM in [21].
For the molecule `Nc1nccc(-c2c(-c3ccc(F)cc3)ncn2C2CCN(Cc3ccccc3)CC2)n1` [SB-219980], the potency estimated from few doses in experiment [1] (compound concentrations: 100 nM and 1000 nM (sheet 'Samples'), CATDS: 7.5521196037373797E-2) is 142 nM; in experiment [3] (compound concentrations: 100 nM and 1000 nM (sheet 'Samples'), CATDS: 4.0949734681157798E-2), 1790 nM; in experiment [4] (compound concentrations: 100 nM and 1000 nM (sheet 'Samples'), CATDS: 7.5353596099526104E-2), 143 nM; in experiment [5] (compound concentrations: 100 nM and 1000 nM (sheet 'Samples'), CATDS: 5.67501120580748E-2), 362 nM; in experiment [22] it was 584 nM; in [6] (compound concentrations: 100 nM and 1000 nM (sheet 'Samples'), CATDS: 3.97356163806874E-2), 2230 nM. Moreover, the potency estimated from few doses is 26.1 nM in experiment [23]; 1230 nM in experiment [9] (compound concentrations: 100 nM and 1000 nM (sheet 'Samples'), CATDS: 4.34774071226985E-2); 53.6 nM in [11] (compound concentrations: 100 nM and 1000 nM (sheet 'Samples'), CATDS: 0.113663446643848); 814 nM in [12] (compound concentrations: 100 nM and 1000 nM (sheet 'Samples'), CATDS: 4.6959741652320801E-2); 99.3 nM in experiment [13] (compound concentrations: 100 nM and 1000 nM (sheet 'Samples'), CATDS: 8.6501611072326803E-2); 770 nM in experiment [14] (compound concentrations: 100 nM and 1000 nM (sheet 'Samples'), CATDS: 4.75025353654299E-2). For the same molecule, the potency estimated from few doses in experiment [20] (compound concentrations: 100 nM and 1000 nM (sheet 'Samples'), CATDS: 0.10770613005205) is 60 nM; in [24], 22.7 nM; in [25], 20.7 nM.
For the molecule `O=C(Nc1n[nH]c2cc(-c3ccsc3)ccc12)C1CC1` [SB-732932_KCGS], the potency estimated from few doses is 1430 nM in experiment [26]; 1820 nM in experiment [27]; 2070 nM in experiment [28]; 1670 nM in experiment [29]; 1560 nM in experiment [11] (setting [30]).
With `Fc1ccc(-c2ncn(CCCNCc3ccccc3)c2-c2ccncc2)cc1` [SB-210486], the potency estimated from few doses was 1360 nM in experiment [3] (compound concentrations: 100 nM and 1000 nM (sheet 'Samples'), CATDS: 0.128304526213217); 280 nM in experiment [4] (compound concentrations: 100 nM and 1000 nM (sheet 'Samples'), CATDS: 0.26868989903925999); 716 nM in experiment [5] (compound concentrations: 100 nM and 1000 nM (sheet 'Samples'), CATDS: 0.162916255761588); 509 nM in experiment [11] (compound concentrations: 100 nM and 1000 nM (sheet 'Samples'), CATDS: 0.19130895998185199); 2070 nM in experiment [12] (compound concentrations: 100 nM and 1000 nM (sheet 'Samples'), CATDS: 0.114122400306413); 363 nM in [13] (compound concentrations: 100 nM and 1000 nM (sheet 'Samples'), CATDS: 0.22954264686774201).
